Rows were chosen to be rich in hits. Some 1.3% of all compounds tested hit in one or more screens of this group.
NCOA2 inhibitor: inhibits human steroid receptor coactivator 2; inhibition, % at 9 µM; HEK293 GAL4-SRC2 luciferase reporter, luminescence; AID 651957; actives 0.17% (n = 370,000);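 active = inhibition above the mean inhibition of all tested compounds plus 3 SD, set per campaign, cut at about 52% in these data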
NR5A2 inv ag: suppresses constitutive activity of human LRH-1; O00482; HEK293T StAR-luciferase reporter, LRH-1 transfected, 24 h; inhibition, % at 3.6 µM; actives 0.13% (n = 360,000); AID 602396;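 active = inhibition above the mean inhibition of all tested compounds plus 3 SD, cut at about 73% in these data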
SRC1 inh: human NCOA1 inhibition; HEK293 GAL4-SRC1 luciferase reporter, luminescence; inhibition, % at 3.6 µM; actives 0.12% (n = 360,000);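 active = inhibition above the campaign mean plus 3 SD, with each screening campaign given its own cutoff, cut at about 60% in these data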
SRC3 inh: inhibits human SRC3 coactivator; Q9Y6Q9; HEK293 GAL4-SRC3 luciferase reporter, luminescence; inhibition, % at 3.6 µM; actives 0.17% (n = 360,000); AID 588352;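 active = inhibition above a per-campaign cutoff, the mean of all compounds plus 3 SD, cut at about 60% in these data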;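 also: higher means less SRC3-driven luciferase light from the GAL4 reporter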
Target sequence (Q9Y6Q9 whole entry, looked up, the tested form may be a part): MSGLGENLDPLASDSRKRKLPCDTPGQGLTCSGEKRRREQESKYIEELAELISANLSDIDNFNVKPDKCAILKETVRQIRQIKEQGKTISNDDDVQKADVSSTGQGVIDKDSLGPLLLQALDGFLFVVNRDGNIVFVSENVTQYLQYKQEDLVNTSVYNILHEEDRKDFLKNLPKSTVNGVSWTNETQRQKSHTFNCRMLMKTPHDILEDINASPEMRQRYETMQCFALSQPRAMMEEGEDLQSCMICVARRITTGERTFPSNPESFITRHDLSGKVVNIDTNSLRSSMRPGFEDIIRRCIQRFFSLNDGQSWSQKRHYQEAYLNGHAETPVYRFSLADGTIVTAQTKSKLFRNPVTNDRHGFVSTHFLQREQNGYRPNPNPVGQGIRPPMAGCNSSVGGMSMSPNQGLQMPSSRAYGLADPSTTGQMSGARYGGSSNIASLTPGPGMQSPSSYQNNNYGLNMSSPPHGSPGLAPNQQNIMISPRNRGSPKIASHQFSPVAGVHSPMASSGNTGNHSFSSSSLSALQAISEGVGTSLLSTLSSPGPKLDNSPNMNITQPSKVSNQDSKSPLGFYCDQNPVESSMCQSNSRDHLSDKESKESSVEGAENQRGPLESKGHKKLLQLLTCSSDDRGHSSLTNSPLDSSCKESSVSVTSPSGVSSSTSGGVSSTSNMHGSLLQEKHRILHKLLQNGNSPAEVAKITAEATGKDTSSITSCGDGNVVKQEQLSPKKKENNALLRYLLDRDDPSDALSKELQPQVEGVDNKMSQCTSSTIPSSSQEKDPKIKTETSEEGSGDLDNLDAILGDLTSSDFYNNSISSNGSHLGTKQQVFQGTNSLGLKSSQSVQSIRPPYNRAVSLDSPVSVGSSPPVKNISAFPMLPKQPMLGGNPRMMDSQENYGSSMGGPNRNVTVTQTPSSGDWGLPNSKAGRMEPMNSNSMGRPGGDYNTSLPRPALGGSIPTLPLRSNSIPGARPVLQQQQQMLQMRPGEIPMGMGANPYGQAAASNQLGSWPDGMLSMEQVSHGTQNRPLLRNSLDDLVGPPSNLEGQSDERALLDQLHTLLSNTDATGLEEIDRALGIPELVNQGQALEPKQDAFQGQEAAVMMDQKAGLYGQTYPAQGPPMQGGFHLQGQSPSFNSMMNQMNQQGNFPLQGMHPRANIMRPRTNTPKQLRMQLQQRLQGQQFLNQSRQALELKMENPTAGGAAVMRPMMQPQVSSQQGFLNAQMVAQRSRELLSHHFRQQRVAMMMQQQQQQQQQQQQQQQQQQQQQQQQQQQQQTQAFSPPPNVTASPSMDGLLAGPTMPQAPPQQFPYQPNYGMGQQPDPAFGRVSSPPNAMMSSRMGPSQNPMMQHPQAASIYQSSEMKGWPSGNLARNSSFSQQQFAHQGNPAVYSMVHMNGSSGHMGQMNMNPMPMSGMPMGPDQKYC
COUP-TFII inh: inhibitors of human COUP-TFII (NR2F2). P24468. HEK293T NGFI-A luciferase reporter, luminescence. inhibition, % at 8.6 µM. actives 0.7% (n = 370,000). AID 686940;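 active = inhibition above a per-plate cutoff, mean inhibition of test wells between control levels plus 3 SD, cut at about 38% in these data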;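 also: cells cotransfected with COUP-TFII expression vector driving the NGFI-A reporter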
Gli-Sufu block: antagonists of Gli-Sufu signaling; Sufu-KO-LIGHT fibroblasts, Gli luciferase reporter luminescence; inhibition, % at 5 µM; actives 0.74% (n = 340,000); AID 588413;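 active = inhibition above about 55%, limit read from the data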
VP16 Luc counter: inhibits VP16 reporter, flagging COUP-TFII antagonist hits | AID 687007 | HEK293 Gal4-VP16 luciferase reporter, luminescence | inhibition, % at 8.5 µM | actives 25% (n = 2,500) | shares compounds with COUP-TFII inh; in the data active = inhibition above about 13%
NR2F2 inh conf: COUP-TFII (NR2F2) inhibition, confirmation assay; inhibition, % at 8.5 µM; actives 45% (n = 2,500); HEK293 NGFI-A luciferase reporter, luminescence; AID 687008; shares compounds with COUP-TFII inh;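 active = mean inhibition over three repeats above a set limit taken from the earlier primary screen, cut at about 38% in these data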
Hits are given with their value; i = inactive; nt = no result shown.

SMILES	NCOA2 inhibitor	NR5A2 inv ag	SRC1 inh	SRC3 inh	COUP-TFII inh	Gli-Sufu block	VP16 Luc counter	NR2F2 inh conf
CCOC(=O)C1CCN(S(=O)(=O)c2ccc3c(c2)N(C(C)=O)CC(C)S3)CC1 (stereo not drawn)	i	i	i	i	48.7	i	i	i
O=C(Nc1cccc(Br)c1)c1ccc(CN2CCc3ccccc3C2)cc1	i	i	i	i	53.0	i	i	i
Cc1ccc(NC(=O)c2ccc(C)cc2)cc1	i	i	i	i	i	i	nt	nt
CC(=O)c1cc(-c2ccccc2)n(CC(=O)NCc2ccc(Cl)cc2)c1C	i	nt	nt	nt	i	nt	nt	nt
CCOc1ccc(CN(C)C(=O)CCc2ccc(S(=O)(=O)N3CCCCCC3)cc2)cc1	i	i	i	i	41	i	i	i
CCCCCCCCN1C(=O)[C@@H](CC(=O)NCc2ccc(C)o2)C[C@@]2(C(=O)OC)C1=C[C@H](C1CCCC1)O[C@@H]2C	i	nt	nt	nt	i	nt	nt	nt
CC(C)CC(N)c1csc(Nc2ncccn2)n1 (stereo not drawn)	i	i	i	i	43	nt	i	i
CCc1nc2ccc(C(=O)Nc3ccc(NC(C)=O)cc3)cn2c1N(C)C(=O)Cc1ccccc1	i	i	i	i	53	nt	i	i
COc1ccc(CN(C)C(=O)c2ccc(OCC(=O)Nc3cccc(C(F)(F)F)c3)c(OC)c2)c(OC)c1	i	i	i	i	71	i	i	59
CN1CCN(c2ccc(NC(=O)COc3ccccc3Cl)cc2)CC1	i	i	i	i	i	i	nt	nt
CN(CCCOC(=O)c1cc2ccccc2o1)C1CN(Cc2cn(Cc3ccccc3Cl)nn2)S(=O)(=O)C1 (stereo not drawn)	i	nt	nt	nt	i	nt	nt	nt
Cc1nc(SCC(=O)Nc2nc3ccccc3s2)c(C#N)c(C)c1C	84.7	87.8	90.5	90.6	99.2	90.1	91.0	109.2
COC(=O)c1c(NC(=O)CCCC(=O)O)sc(C)c1C	i	i	i	i	i	i	nt	nt
CCCCN(c1ccccc1)c1ncnc(N)c1[N+](=O)[O-]	57	i	61	63	52	i	15	i
Cc1cccc(NC(=O)c2ccc(C3SCC(=O)N3CCc3ccccc3)cc2)c1 (stereo not drawn)	i	i	i	i	45	i	i	i
Cc1cc(C(F)(F)F)c(C#N)c(SCC(=O)Nc2nc3ccccc3s2)n1	i	i	i	i	56.1	i	20.8	56.5
COCc1ccc(C(=O)N2CCC(CCC(=O)Nc3cccc(C)c3)CC2)s1	i	i	i	i	40	i	30	i
O=C(NCc1ccccc1)[C@H]1CCCN1C(=O)[C@H]1CCCN1C(=O)c1ccc(OC(F)(F)F)cc1	i	nt	nt	nt	i	nt	nt	nt
O=C(Nc1cccc(S(=O)(=O)c2cccc(NC(=O)c3ccco3)c2)c1)c1ccco1	i	i	i	i	70	i	i	i
O=C(Nc1ccc2nc3n(c(=O)c2c1)CCCCC3)c1c(F)ccc([N+](=O)[O-])c1F	71	i	i	i	43	i	60	79
CCOC(=O)c1c(-c2ccccc2)oc2ccc(O)c(CN3CCN(C)CC3)c12	i	i	i	i	38	i	i	i
C#Cc1ccc(NC(=O)C2(C)CCN2C(=O)C/C=C/c2ccccc2)cc1 (stereo not drawn)	i	i	i	i	i	nt	nt	nt
O=C(Nc1nccs1)c1ccc(S(=O)(=O)NCC2CCCCC2)cc1	i	i	i	i	59.9	i	i	41.4
CCCCNC(=O)OC1CCC12CCC(c1ccccc1)CC2 (stereo not drawn)	i	nt	nt	nt	i	nt	nt	nt
C[C@@H]1C[C@@H]2O[C@H]2CCCCC(=O)Cc2cc(O)cc(O)c2C(=O)O1	i	nt	nt	nt	63	nt	59	65
SMILES	NCOA2 inhibitor	NR5A2 inv ag	SRC1 inh	SRC3 inh	COUP-TFII inh	Gli-Sufu block	VP16 Luc counter	NR2F2 inh conf
O=C(C1CCCN1S(=O)(=O)c1cccc([N+](=O)[O-])c1)N1CCN(c2ccccc2)CC1 (stereo not drawn)	i	nt	nt	nt	i	nt	nt	nt
COc1cccc(/C=C2\CC3(OC(=O)C4CCCC4)CCCN2C3)c1 (stereo not drawn)	i	nt	nt	nt	i	nt	nt	nt
CN(C(=O)c1cccc(NC(=O)Cc2ccc(NC(=O)C3CCCN(C(=O)CCc4ccccc4)C3)cc2)c1)C1CCC1 (stereo not drawn)	i	i	i	i	48	i	i	i
Brc1ccc(CN2CCN(c3ncc(Cc4ccccc4)cn3)CC2)cc1	i	nt	nt	nt	i	nt	nt	nt
CCCC[C@H]1C2CC(OC(=O)Nc3ccc(Cl)cc3)C(C2)[C@H]2CCCCN21 (stereo partly drawn)	i	nt	nt	nt	i	nt	nt	nt
Cc1c(CCC(=O)N2CCC(C(=O)O)CC2)c(=O)oc2cc3oc4c(c3cc12)CCCC4	63	i	i	i	61	i	i	i
COC(=O)[C@H](Cc1ccccc1)N1C[C@@H](N2CCC[C@H]2C)CS1(=O)=O	i	nt	nt	nt	i	nt	nt	nt
Cc1ccc(Oc2cc([N+](=O)[O-])cc3c2C(=O)Nc2ccccc2O3)cc1	i	i	i	i	38	i	i	i
CC1CN(c2nc3ccccc3nc2SCC(=O)N2CCN(S(=O)(=O)c3ccccc3)CC2)CC(C)O1 (stereo not drawn)	i	nt	nt	nt	43	nt	i	i
O=C(Nc1ccc(N2CCCCCC2)cc1)c1cccc(S(=O)(=O)N2CCOCC2)c1	i	i	i	i	46	i	i	38
N#Cc1ccc2nc(-c3ccc(CN4CCC(n5cc(-c6ccccc6)[nH]c5=O)CC4)cc3)c(-c3ccccc3)nc2c1	i	nt	nt	nt	i	nt	nt	nt
COC1=CC(=O)c2nc(Cl)ccc2C1=O	i	76	64	i	38	nt	35	i
O=C(N[C@H](C(=O)N1CCC[C@H]1C(=O)NCc1ccccc1)c1ccccc1)c1ccc(Cl)c(Cl)c1	i	nt	nt	nt	i	nt	nt	nt
N#Cc1cc(-c2ccccc2)[nH]c1-c1nccc2ccccc12	i	i	i	i	50	i	i	i
Cc1ccccc1C(=O)N[C@H](C(=O)N1CCC[C@H]1C(=O)NCc1ccccc1)c1ccccc1	i	nt	nt	nt	i	nt	nt	nt
CCCc1cc(=O)n2nc(N3CCC(C(=O)N4CCN(c5ccc(OC)cc5)CC4)CC3)sc2n1	i	i	i	i	56	i	i	64
CCC(=O)c1cn(CC(=O)Nc2ccccc2)c2ccccc12	i	i	i	i	i	i	nt	nt
COc1cc(C)c(Br)cc1S(=O)(=O)NCc1ccccc1	i	i	i	i	i	i	nt	nt
CCOCCCNC(=O)C1CCN(S(=O)(=O)c2cc3c(cc2Br)CCN3C(=O)CC)CC1	i	nt	nt	nt	i	nt	nt	nt
CCCCCCn1c(NCC)nc2c1c(=O)n(C)c(=O)n2C	i	i	i	i	57	i	i	49
COc1ccc(OC)c(CN(CC(F)(F)F)S(=O)(=O)c2ccccc2Br)c1	i	nt	nt	nt	i	nt	nt	nt

High-throughput results from PubChem.
